Most compounds without a hit are left out; they make up all but 3.4% or so of the library.
MITF primary: MITF inhibitors, primary screen, biochemical, AlphaScreen, human; Microphthalmia-associated transcription factor (Homo sapiens), O75030; hit rate 0.91% among 650,000; AlphaScreen MITF homodimerization, bead proximity signal; inhibition, % at 2.6 µM; AID 1259374, 2018; in the data active = inhibition above about 50%;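 note: 0% = vehicle wells with protein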
GPR151 ag: activators of human GPR151, primary screen, cell-based, PathHunter beta-arrestin, luminescence; G-protein coupled receptor 151 (Homo sapiens), Q8TDV0; PathHunter beta-arrestin GPR151 cells; activation, % at 11.2 µM; hit rate 1% among 650,000; AID 1508602, 2020; in the data active = activation above about 4.9%;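 note: 0% = median of compound wells and 100% = cells with positive control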
Target sequence (Q8TDV0 whole entry, looked up): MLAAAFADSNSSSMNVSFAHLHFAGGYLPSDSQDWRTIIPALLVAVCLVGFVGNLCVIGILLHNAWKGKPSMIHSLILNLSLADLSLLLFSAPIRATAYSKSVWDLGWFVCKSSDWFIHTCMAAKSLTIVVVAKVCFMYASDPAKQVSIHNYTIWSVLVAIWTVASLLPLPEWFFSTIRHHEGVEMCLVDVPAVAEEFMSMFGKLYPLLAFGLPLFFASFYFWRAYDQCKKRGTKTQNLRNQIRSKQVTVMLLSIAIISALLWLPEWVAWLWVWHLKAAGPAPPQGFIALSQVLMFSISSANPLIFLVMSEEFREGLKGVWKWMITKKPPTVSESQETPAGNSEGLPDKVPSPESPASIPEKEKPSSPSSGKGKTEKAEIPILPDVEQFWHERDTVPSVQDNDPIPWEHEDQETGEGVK
FBW7 act: FBW7 E3 ligase activators, primary screen, biochemical, AlphaScreen, human; F-box/WD repeat-containing protein 7 (Homo sapiens), Q969H0; AlphaScreen FBW7–phospho-cyclin E peptide binding, activator screen; normalized activity (activation), % at 26.1 µM; hit rate 0.13% among 650,000; in the data active = normalized activity above about 1.9%;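 note: purified mutant Fbw7 with reduced substrate affinity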
TEAD-YAP block: TEAD-YAP interaction inhibition, primary screen, TEAD-YAP interaction inhibitor project, luminescence, HEK-TIYL cells. TEAD-Gal4/YAP UAS-luciferase luminescence. inhibition, % at 9.12 µM. hit rate 1.4% among 640,000; in the data active = inhibition above about 32%;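 note: 0% = median of test compound wells and 100% = reference inhibitor wells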
Starred values were filed as active, the others as inactive.

SMILES | MITF primary | GPR151 ag | FBW7 act | TEAD-YAP block
Oc1c(C(Nc2nccs2)c2ccccn2)ccc2cccnc12 (stereo not drawn) | 43 | 1 | 0 | 76*
COc1ccc(C2=CC(c3ccc(OC)c(OC)c3OC)n3nnnc3N2)cc1 (stereo not drawn) | 3 | 2 | 0 | -37
CN1CCN(c2ncnc3c2cnn3-c2ccc(Cl)cc2)CC1 | -12 | -1 | 0 | 67*
Cc1ccc(Nc2c([N+](=O)[O-])c(=O)oc3ccccc23)cc1 | 10 | 0 | 0 | -1
CC(=O)c1ccc2c(c1)C1C=CCC1C(c1ccccc1F)N2 (stereo not drawn) | 11 | 2 | 0 | -5
COCC(=O)NCC1CCC2(CCN(Cc3ccccc3OC)CC2)O1 (stereo not drawn) | 4 | 0 | 0 | 0
Cc1ccc(NC(=O)/C(Cl)=C\c2ccccc2)cc1 | 14 | -4 | 1 | 65*
NC(=O)c1ccc(-c2nc(NCCc3ccc(O)cc3)c3ncn(C4CCCCC4)c3n2)cc1 | 0 | 1 | 0 | 44*
CNC(=O)c1ccccc1Nc1cc(NC(=O)Cc2ccc(F)cc2)ncc1C(F)(F)F | -7 | 0 | 0 | 72*
CC(C)(C)C1CCc2c(sc(NC(=O)c3ccccc3)c2C(=O)O)C1 (stereo not drawn) | 9 | 1 | 0 | 91*
NC(=O)c1ccccc1NC(=O)c1ccc(CN2CCOCC2)cc1 | 24 | 0 | 0 | 36*
CC(C)(C)c1nnc(N/N=C/c2ccccc2O)[nH]c1=O | 96* | 1 | 0 | 82*
O=C(COc1ccccc1)NCc1nnc2n1CCN(C1CCSC1)CC2 (stereo not drawn) | 9 | 0 | 0 | 9
CC(Oc1cccc(Cl)c1)C(=O)Nc1ccc(F)c([N+](=O)[O-])c1 (stereo not drawn) | 9 | 0 | 0 | 34*
C[C@@H](c1ccccc1)n1c(=O)[nH]c2nc(-c3ccc(C(=O)N(C)C)cc3)cnc21 | 32 | -1 | 0 | -3
COC(=O)Nc1ccc(S(=O)(=O)N2c3ccccc3CCC2C)cc1 (stereo not drawn) | -8 | 1 | 0 | 53*
CC(=O)NC(c1ccccc1F)c1ccc2cccnc2c1O (stereo not drawn) | -11 | -2 | 0 | 84*
O=C(Nc1ccc(C(=O)c2ccc(Cl)cc2)c(Cl)c1)c1cc(Cl)ccc1O | 1 | 1 | 0 | 40*
CCN(CC)C(=O)C1CCCc2c1[nH]c1ccc(Cl)cc21 (stereo not drawn) | 2 | 2 | 0 | 59*
Oc1ccc(-c2cnn3c(N4CCOCC4)ccnc23)cc1 | 0 | -1 | 0 | 98*
COc1ccc(C2C(C#N)=C(N)OC3=C2C(=O)CC(C)(C)C3)c(OC)c1C (stereo not drawn) | 5 | -1 | 0 | 6
CCN1CCN(CCCOc2ccc(Cl)c(Cl)c2)CC1 | 28 | 1 | 0 | -12
CCOC(=O)N1CCN(C(=O)c2c[nH]c3ccc(S(=O)(=O)N(CC)c4ccc(F)cc4)cc3c2=O)CC1 | 1 | 1 | 0 | 10
COc1ccc(-c2ncnn2-c2sc3c(c2C#N)CCCCC3)cc1OC | -10 | 0 | 0 | -1
COc1ccc(C2Nc3ccccc3C(=O)N2c2ccc3ccccc3c2)cc1 (stereo not drawn) | -5 | -6 | 0 | 64*
SMILES | MITF primary | GPR151 ag | FBW7 act | TEAD-YAP block
Cc1no[n+]([O-])c1COc1ccccc1C=C1C(=O)NC(=O)NC1=O | 13 | 1 | 0 | -3
O=C1CCCN1CCn1cnc2c(NCc3nc4ccccc4[nH]3)nc(Nc3ccc(-n4ccnc4)cc3)nc21 | 4 | 1 | 0 | 39*
CCOC(=O)CNC(=O)c1sc2cc(C)ccc2c1Cl | 15 | -1 | 1 | 12
Cc1ccc(-c2cn3nc(C)c(C)nc3n2)cc1 | -3 | -5 | 0 | 46*
O=C(Nc1ccc(-c2ccccc2)cc1)c1ccc(C(=O)Nc2ccc(-c3ccccc3)cc2)cc1 | 8 | 0 | 0 | 2
CC1(C)CC2CC(C)(CN2C(=O)CSc2nnnn2-c2ccccc2)C1 (stereo not drawn) | 0 | 0 | 0 | 3
COc1ccc2c(c1)C=C/C(=C\c1cccc[n+]1C)N2C | 11 | 2 | 0 | 80*
Cc1cc(NC(=O)Cc2ccccc2)ccc1-c1cc2ccccc2oc1=O | -5 | 0 | 0 | 54*
O=C(Nc1ccccc1)c1cccc(N2CCCC2CO)n1 (stereo not drawn) | 11 | -1 | 0 | -28
C/C(=N\NC(=O)c1nnn(-c2nonc2N)c1-c1ccccc1)c1ccc(O)cc1 | 1 | 2 | 0 | 13
O=C(CN1CCN(c2ccccc2)CC1)Nc1c2c(nc3c1CCC3)CCCC2 | 2 | 0 | 0 | -6
COc1ccc(/C=C/C2=NN(c3ccccc3)C(c3ccc(OC)cc3OC)C2)c(OC)c1 (stereo not drawn) | -55 | 1 | 2.7* | 2
NCc1ccc(C(=O)NC(c2ccc(Cl)cc2)c2nc3ccc(-c4cn[nH]c4)cc3c(=O)[nH]2)cc1 (stereo not drawn) | 21 | -2 | 0 | 3
Nc1cc(Nc2ccccc2CO)c(C(F)(F)F)cn1 | -6 | 0 | 0 | 5
Cc1cc(OCC(=O)NNC(=O)CCc2ccccc2)ccc1Br | 7 | -1 | 2.3* | 6
CCC(=O)c1ccc(Oc2cnccn2)cc1 | 7 | -3 | 0 | -15
c1ccc2c(c1)CC/C2=N/Nc1ccc2ccccc2n1 | 12 | -1 | 0 | 74*
O=c1cc(CN2CCCCC2)c2cc(O)ccc2o1 | 6 | 0 | 0 | 1
Nc1c(C(=O)Nc2ccccc2)sc2nc3c(cc12)C(=O)CCC3 | -4 | -2 | 0 | 32*
CC(=O)C1=C(C)NC(=O)NC1c1ccccc1OCC#N (stereo not drawn) | 1 | 1 | 0 | -11
COc1cccc(C2=CC(c3cc(OC)c(OC)c(OC)c3)n3ncnc3N2)c1 (stereo not drawn) | 10 | 0 | 0 | 68*
COc1ccc(/C=C2/Sc3ccc(C(=O)NC(C)(C)C)cc3NC2=O)cc1 | -1 | 0 | 0 | -4
CCN(CC)CCCNc1nc2ccccc2c2nc(-c3ccncc3)nn12 | -7 | -1 | 0 | 80*
O=C(Nc1ccc(N2CCCCC2)cc1)c1ncn[nH]1 | 50 | -7 | -1 | 82*
O=C(c1nccs1)C1CCN(C(=O)c2c(F)cccc2Cl)CC1 | -2 | -1 | 0 | -5
CCOC(=O)CNC(=O)Cn1cnc2c(cnn2-c2ccc(F)cc2)c1=O | 4 | -1 | 0 | 1
COc1ccccc1CNC(=O)CS(=O)Cc1nc(-c2ccccc2C)oc1C (stereo not drawn) | 26 | -1 | 2.6* | -4
Cc1cccc(NC(=O)c2sc3nc(C)cc(C(F)(F)F)c3c2N)n1 | 9 | 1 | 0 | 48*

Source: PubChem BioAssay (The Scripps Research Institute Molecular Screening Center)
